The assay deals with Interleukin-8 (IL8, CXCL8), C-terminal His-tagged (Homo sapiens, UniProt P10145 SEQ:1-72). In words: competition; competition TR-FRET; L1 A to U, described as complete loss. The conditions noted are these: tags: C-terminal 6xHis (Sino Biological); ssRNA; 2'-F G, 2'-OMe A/C/U, 5' C6NH2, 3' idT. As for the experimental part:
To better understand the sequence requirements and to confirm the stem structures of members of the Aptamer 3 family as determined from sequence covariation analysis from both the primary and secondary (degenerate) selections, a series of variants which included mutations and deletions to the predicted stems were synthesized and screened (Table 24). Activity of each of these variants were tested using a time resolved competition TR-FRET assay in which the labeled parent Aptamer 3 was competed with increasing concentrations of unlabeled variants for binding to IL8 (FIG. 14). Briefly, 2-fold dilutions of thermally equilibrated aptamers were made in TR-FRET Buffer (50 mM MOPS, pH 7.4, 125 mM NaCl, 5 mM KCl, 50 μM CHAPS, 0.1 mg/mL BSA, 1 mM CaCl₂, and 1 mM MgCl₂). 5 μL of aptamer or control solution was added to 5 μl mix of 10 nM C-terminal His-tagged-IL8, 60 nM ALEXA FLUOR® 647-labeled Aptamer, and 5 nM anti-His-Eu (Perkin Elmer) in a black wall low volume 384 well plate (Greiner). […] The plate was read on a Biotek CYTATION™ 5 plate reader. […]
To confirm the importance of this residue, molecules were made and tested in which either loop L1 was deleted entirely (Aptamer 40) or was mutated to 5′-U-3′(Aptamer 41). In both cases, there was a complete loss of activity (>10-fold) as determined by competition TR-FRET assay (Table 25 and FIG. 15).
In the case of GAUGUCGGUAGAUUACGGGUAGAGUGACCGCAUC, the binding signal was > 10 fold worse than Aptamer 3.

Values taken from patent publication US20210230599, “STEM-LOOP COMPOSITIONS AND METHODS FOR INHIBITING INTERLEUKIN-8” (VITRISA THERAPEUTICS, INC., published 2021).
